Assay results from the supplement of paper PMC8047044.
Where a name gives a salt, the structure may show the parent alone.

Test system: Neuro-2a
Assay: neurite formation score, plate-normalized to DMSO control mean 5.04 (score (0-8 scale)); higher = more or longer neurites
Details: 1 µM
Protocol: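 Neuro-2a mouse neuroblastoma cells in PLL-coated 96-well plates were pre-treated for 1 h in DMEM(+) with each kinase inhibitor at 1 µM, then switched to serum-free DMEM(-) with inhibitor to induce neurite outgrowth and fixed about 2-3 h later. Three blinded observers scored neurite formation from 0 (no neurites) to 8 (long neurites on almost all cells).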

SMILES	neurite formation score
CN(C)c1nc2c(Br)c(Br)c(Br)c(Br)c2[nH]1	5.02
CCCCCCCCCCCCc1ccc(S(=O)(=O)Nc2nncs2)cc1	4.24
CC(C)Oc1ccc(-c2cnc3c(-c4ccnc5ccccc45)cnn3c2)cc1	4.88
C=CC(=O)Nc1cccc(Sc2nc(Nc3ccc(N4CCN(C)CC4)cc3)ncc2Cl)c1	4.91
CC(C)n1nc(-c2cc3cc(O)ccc3[nH]2)c2c(N)ncnc21	3.47
CC(C)(C)c1nc2c3cc[nH]c(=O)c3c3cc(F)ccc3c2[nH]1 [Pyridone 6]	3.69
COc1c(OCCCN2CCOCC2)ccc2c3n(c(=NC(=O)c4cnc(N)nc4)nc12)CCN3 [BAY 80-6946 (Copanlisib)]	4.14
Clc1ccc(Nc2nnc(Cc3ccncc3)c3ccccc23)cc1 [Vatalanib]	4.69
Cc1nc(Nc2ncc(C(=O)Nc3c(C)cccc3Cl)s2)cc(N2CCN(CCO)CC2)n1	1.57
O=C(Cc1ccc(-c2ccc(OCCN3CCOCC3)cc2)cn1)NCc1ccccc1 [KX2-391 dihydrochloride]	0.692
CCc1cc(Nc2nccc(-c3c(-c4ccc(OC)c(C(=O)Nc5c(F)cccc5F)c4)nc4ccccn34)n2)c(OC)cc1N1CCC(N2CCN(S(C)(=O)=O)CC2)CC1	4.91
CCN(CCCOc1ccc2c(Nc3cc(CC(=O)Nc4cccc(F)c4)[nH]n3)ncnc2c1)CCOP(=O)(O)O	4.91
c1cc(-c2cnn3cc(-c4ccc(N5CCNCC5)cc4)cnc23)c2cccnc2c1	4.88
CN(C)C/C=C/C(=O)Nc1cc2c(Nc3ccc(F)c(Cl)c3)ncnc2cc1O[C@H]1CCOC1 [Afatinib (BIBW2992)]	3.57
CNC(=O)c1ccc(-c2cnc3ncc(Cc4ccc5ncccc5c4)n3n2)cc1F	5.14
CCC[C@H](NC(=O)/C(C#N)=C/c1cccc(Br)n1)c1ccccc1	1.24
CC(C)Nc1cc(-c2c[nH]c(C(=O)N[C@H](CO)c3cccc(Cl)c3)c2)c(Cl)cn1	3.47
Cc1cc(N2CCOCC2)cc2[nH]c(-c3c(NC[C@@H](O)c4cccc(Cl)c4)cc[nH]c3=O)nc12	3.57
C=CC(=O)Nc1cccc(Oc2nc(Nc3ccc(N4CCN(C)CC4)cc3)ncc2Cl)c1	5.96
O=C(Nc1ccccc1C(=O)NC1CCCCNC1=O)c1cc2ccccc2s1 (stereo not given)	3.54

SMILES	neurite formation score
COc1ccc(C(=O)Nc2sc3c(c2C(N)=O)CCCC3)cc1OC	4.57
NC(=S)N/N=C/c1ncccc1N [Triapine]	4.88
CNC(=O)c1cc(Oc2ccc(NC(=O)Nc3ccc(Cl)c(C(F)(F)F)c3)cc2)ccn1 [Sorafenib]	4.24
Cc1cc(C(C)Nc2ccccc2)c2nc(N3CCOCC3)cc(=O)n2c1 (stereo not given)	4.47
C#Cc1cccc(Nc2ncnc3cc(OC)c(OCCCCCCC(=O)NO)cc23)c1	4.36
CC(C)[C@H](CO)Nc1nc(Nc2ccc(C(=O)O)c(Cl)c2)c2ncn(C(C)C)c2n1 [Purvalanol B]	4.63
CN1CCC(CNc2ccc3ncc(-c4cccc(OC(F)(F)F)c4)n3n2)CC1 [SGI-1776 free base]	5.69
CCOc1ccn(-c2ccc(F)cc2)c(=O)c1C(=O)Nc1ccc(Oc2ccnc(N)c2Cl)c(F)c1	5.24
Nc1nc(Nc2ccc(S(N)(=O)=O)cc2)nn1C(=O)c1c(F)cccc1F	5.02
COc1cccc(-c2cc(=O)c3ccccc3o2)c1N	3.57
C[C@@H](Oc1ccc2[nH]nc(/C=C/c3cnn(CCO)c3)c2c1)c1c(Cl)cncc1Cl	1.02
CC(C)(C)n1nc(-c2ccc(Cl)cc2)c2c(N)ncnc21	4.24
COc1cc(C(=O)NC2CCN(C)CC2)c(F)cc1Nc1ncc2c(n1)N(C1CCCC1)CC(F)(F)C(=O)N2C	5.54
CCS(=O)(=O)Nc1ccc2[nH]c(O)c(C(=Nc3ccc(CN4CCCCC4)cc3)c3ccccc3)c2c1 [Hesperadin]	1.02
Nc1nccc(-c2c(-c3ccc(F)cc3)ncn2C2CCCCC2)n1	5.02
Cc1c(CN2CCN(C(=O)[C@H](C)O)CC2)sc2c(N3CCOCC3)nc(-c3cnc(N)nc3)nc12	4.21
Cc1cnc(Nc2ccc(OCCN3CCCC3)cc2)nc1Nc1cccc(S(=O)(=O)NC(C)(C)C)c1	4.69
CCN(CC)CCCCNc1ncc2cc(-c3cc(OC)cc(OC)c3)c(NC(=O)NC(C)(C)C)nc2n1	4.24
CN(C)c1ccc(-c2nc3ncc(Cl)c(N4CCN(CC(=O)Nc5nccs5)CC4)c3[nH]2)cc1	3.8
NC(=O)c1ccc(N(C(N)=O)c2c(F)cccc2F)nc1-c1ccc(F)cc1F	4.63
